High-throughput results as filed in PubChem.
Calb FLC = affects C. albicans growth with fluconazole; C. albicans CaCi-2 (fluconazole-resistant clinical isolate) + fluconazole, Alamar Blue growth, 48 h; growth inhibition, % (concentration not given with the values); hit rate 0.57% among 300,000;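 active = growth inhibition above about 58% in most replicates, limit read from the data, passing the limit was not always enough; inconclusive = exactly half the replicates above a set limit; inactive = most replicates below a set limit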;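 also: all wells also contain fluconazole at 8 µg/ml as a sub-toxic cotreatment; 0% = median of DMSO wells and 100% = median of geldanamycin control wells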
CSC inhib = blocks cancer stem cells; cancer stem cell-like cells viability, luminescence; hit rate 1.1% among 300,000; inhibition, % at 7.5 µM; AID 2717; in the data active = inhibition above about 75%; inconclusive = no clear call, values can overlap the other calls; tested in HMLE shEcad cells
MPTP inh = blocks calcium-induced mitochondrial swelling; isolated mouse mitochondria, Ca2+ swelling absorbance, 30 min; inhibition, % at 10 µM; hit rate 1.4% among 360,000;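 active = inhibition of 50% or more, scaled per plate between neutral and stimulator controls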;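 also: 0% = DMSO wells given calcium and 100% = 1 mM EGTA wells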
Mdm2 MdmX PPI = inhibitors of human Mdm2/MdmX interaction. inhibition, % at 8 µM. hit rate 3% among 330,000. O15151+Q00987. AID 485346. SaOS-2 split-luciferase Mdm2/MdmX complementation, luminescence;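 active = inhibition of at least 50% at 8 µM in the primary screen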
Beta apoptosis = beta cell apoptosis inhibition; protection from apoptosis, % (concentration not given with the values); hit rate 0.8% among 300,000; INS-1E cytokine-induced death, ATP luminescence, 48 h; percent of positive-control rescue, neutral wells zero;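 active = Every replicate reaches about 75%, or at least half do and their mean reaches it too, limit read from the data; inconclusive = At least half of replicates reach the limit but their mean does not; inactive = Under half of replicates reach the limit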;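 also: 0% = cytokine-treated negative control wells and 100% = positive control rescue; higher means more ATP so stronger rescue from cytokine killing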
Mdm2 MdmX conf = human Mdm2/MdmX binding inhibition, confirmed. hit rate 55% among 10,000. AID 489028. shares compounds with Mdm2 MdmX PPI. inhibition, % at 8 µM. luminescent assay; in the data active = inhibition above about 40%
FLuc counter = inhibits full-length luciferase, flagging false Mdm2/MdmX hits; inhibition, % at 8 µM; hit rate 77% among 6,200; AID 504607; shares compounds with Mdm2 MdmX PPI; SaOS-2 full-length luciferase counterscreen, luminescence;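 active = mean inhibition at 8 µM reaching about 37%, which flags the compound as non-specific, limit read from the data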;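 also: p53-null SaOS-2 cells with luciferase driven by a doxycycline-inducible promoter; compound on cells about two nights before reading with doxycycline added after day one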
* hit, by the source's call; u = inconclusive; x = no result shown. This is a sample that favours compounds with a hit; in the whole collection about 4.8% have one here.

SMILES	Calb FLC	CSC inhib	MPTP inh	Mdm2 MdmX PPI	Beta apoptosis	Mdm2 MdmX conf	FLuc counter
COC(=O)c1cc(=O)nc(NN=Cc2ccco2)s1	x	x	-1	x	x	x	x
O=C1c2ccccc2NC(c2ccc(Br)s2)N1O (stereo not drawn)	2	10	x	54*	11	62*	44*
COc1cc2oc(=O)cc(-c3cccc(-c4cccc(C)c4)c3)c2c(OC)c1OC	x	x	0	62*	x	18	x
COC(=O)[C@@]12CCCCN1[C@H](c1ccc(-c3ccc(Cl)c(Cl)c3)cc1)[C@H]1C(=O)N(C)C(=O)[C@H]12	x	x	1	67*	4	20	x
Clc1ccc(CN2CCc3c([nH]c4ccccc34)C2)cc1Cl	15	124*	-2	96*	10	39	48*
CCOc1cc2c3c(c1)C(C)=CC(C)(C)N3C(=O)C2=O	-3	17	0	68*	18	39	85*
CCOC(=O)N1CCN(C(=O)c2ccc(Cn3c(=S)[nH]c4ccc(Br)cc4c3=O)cc2)CC1	13	-11	6	55*	54	27	x
COc1ccc(/C(N)=N/OC(=O)c2ccc3c(c2)OCO3)cc1OC	10	x	2	91*	x	16	x
CCOc1ccccc1N1CCN(C(=O)c2cn(CC3CCCCC3)nn2)CC1	-5	5	0	-42	-3	x	x
CSc1ccc(S(=O)(=O)NCC(=O)OCC(=O)N(C)Cc2ccccc2)cc1[N+](=O)[O-]	2	35	-1	-2	0	x	x
C[C@@H]1CN([C@H](C)CO)C(=O)CCCn2nncc2CO[C@H]1CN(C)S(=O)(=O)c1cccc(F)c1	x	x	0	x	x	x	x
O=C1N[C@@H](Cc2c[nH]c3ccccc23)COC(=O)[C@H](Cc2ccc(F)cc2)C/C=C\C[C@H]1CC(=O)N(CCO)Cc1ccccc1	x	33	0	32	-9	x	x
CCOc1cc(C(=S)N2CCCC2)ccc1O	5	6	0	16	-2	x	x
COC(=O)C1=C(C)N(Cc2ccccc2)C(=NCC(C)C)N[C@H]1c1cccc(F)c1	x	x	2	79*	-14	45*	45*
COc1cc(C(=O)Nc2nc(-c3cccs3)cs2)cc(OC)c1OC	37	x	0	76*	x	28	x
CCN(CC)C(=O)C1CCCc2c1[nH]c1ccc(Cl)cc21 (stereo not drawn)	16	9	-1	84*	-1	72*	35
COc1ccc(NC(=O)C2Cc3c(-c4ccc(NC(C)=O)cc4)ccnc3O2)cc1OC (stereo not drawn)	x	x	0	x	x	x	x
Nc1ccc2ncccc2c1N	x	43	1	x	-3	x	x
O=S1(=O)CC(N2CC=CC2)CN1C1CCCCC1 (stereo not drawn)	x	x	1	x	x	x	x
CCOC(=O)C1CCN(c2nc3cc(OC)ccc3cc2C#N)CC1	16	1	-2	4	-6	x	x
CC(NCc1ccc(-c2ccccc2)cc1)C(O)c1ccccc1 (stereo not drawn)	1	63	5	82*	8	63*	64*
CC(=O)c1ccc(-c2cc([C@H]3[C@H]4C=CC[C@@H](C)[C@@H]4C(=O)N3Cc3ccccc3)ccc2F)cc1	-5	115*	-2	16	0	x	x
O=C(CCc1ccccc1)Nc1cc(C(F)(F)F)ccc1Cl	5	-1	0	18	7	x	x
O=C(Nc1nnc(-c2ccc(F)cc2)o1)c1cc(Cl)sc1Cl	-6	x	-27	62*	x	38	38*
O=S(=O)(NCC(c1ccco1)N1CCc2ccccc2C1)c1ccc(F)cc1 (stereo not drawn)	-8	18	0	15	-1	x	x
SMILES	Calb FLC	CSC inhib	MPTP inh	Mdm2 MdmX PPI	Beta apoptosis	Mdm2 MdmX conf	FLuc counter
COc1cc(C(=O)/C=C/c2cccnc2)ccc1O	61	28	-1	51*	x	18	x
Cc1ccccc1-c1nc(C(=O)NCC2CCCO2)cc2c1[nH]c1ccccc12 (stereo not drawn)	-1	-12	-3	57*	35	28	x
CCO[C@H]1C[C@@H](c2ccc(CC)cc2)N(S(=O)(=O)c2ccc(C)cc2)C2CC(c3ccc(CC)cc3)N(S(=O)(=O)c3ccc(C)cc3)CC21 (stereo partly drawn)	x	x	0	x	x	x	x
COc1ccc(Nc2nc(Nc3ccc(OC)cc3)nc(SC3=NCCS3)n2)cc1	9	-19	-2	74*	4	-8	x
O=C1c2ccc3c4c(ccc(c24)C(=O)N1c1ccc(O)cc1)C(=O)N(c1ccc(O)cc1)C3=O	-5	-11	-1	63*	68	17	x
COc1cc2c(cc1OC)CN(C(=O)c1cccc(S(=O)(=O)N3CCc4ccccc43)c1)CC2	x	34	1	90*	1	59*	86*
O=c1c2ccccc2nc(/C=C/c2cc(Br)ccc2O)n1CCCO	6	52	0	89*	-13	74*	27
Cc1ccc(N2CCN(C(CCc3ccccc3)C(=O)Nc3c(C)cccc3C)CC2)cc1 (stereo not drawn)	x	x	2	x	x	x	x
O=C(c1ccc(Cl)c(Cl)c1)N1CCC(=O)N(C(COCc2ccccc2)Cc2ccccc2)CC1 (stereo not drawn)	2	38	0	61*	-1	48*	90*
COc1ccc(C(=O)c2no[n+]([O-])c2C(=O)c2ccc(OC)cc2)cc1	8	-40	-1	62*	-13	26	x
O=C(Nc1ccc(F)cc1)Nc1ccc(NC(=O)c2ccccc2O)cc1	12	29	9	12	-22	x	x
O=C(NCCOc1ccccc1Cl)c1ccc2c(c1)S(=O)(=O)c1cc(Cl)ccc1C2=O	x	2	3	3	-3	x	x
CCCCN1C(=O)C(CC(=O)NCCCN(C)C)CC(C(=O)N2CCCCCC2)=C1C (stereo not drawn)	x	x	-1	x	x	x	x
O=C(/C=C/c1ccc(Cl)cc1)NC(=S)Nc1ccc(N2CCOCC2)c(Cl)c1	3	45	10	86*	-2	44*	91*
Cc1cc(C)cc(Cn2c3ccc(NC(=O)NCc4ccc(F)cc4)cc3c(=O)n2C)c1	x	x	0	x	x	x	x
Cc1nc2ccccc2n1CCOc1ccccc1	2	12	1	-35	0	x	x
Cc1cc(C(=O)N/N=C\c2cc(C(C)(C)C)ccc2O)n[nH]1	3	-8	2	65*	-4	60*	41*
Cc1ccc(NC(=O)CSc2ccc(-c3ccccn3)nn2)cc1F	-7	-4	1	53*	6	46*	47*
